These sequences were tested on PPARg:RXRa 270nM:90nM, anti-RXR (NR concentration 270 nM, RXRa partner concentration 90 nM) (assay: PBM binding z-score (relative to random genomic background probes); higher = stronger binding; sequences stand for … in GC…GCGATTGACAGCGTAGAATGAAGG).
How it was run: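 Random background probes are the reference for binding z-scores. These scores derive from regression-normalized fluorescence on custom Agilent 4×180K protein-binding microarrays incubated 1 h with ligand-free nuclear receptor dimers. Binding was detected with antibodies against each partner (one per run).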
In the case of ATCTCTAGGTAAATGTTCAGTGAATCCCGAGGAT, the PBM binding z-score is reported as 1.01. For AGTCAAAGTTCAGGACGAGGTAAAGTAAAGCACG, the PBM binding z-score was 4.89. CCTACTGGGCCAAAGGTCATAGATTCCAATGCTC was tested, and the PBM binding z-score was 10.5. Sequence AGTAAAAGTTCACTAGGTAACGTAAGATTCAGCT has a PBM binding z-score of 5. In the case of GCTTCCGGGTCAAAGGTTATAGCATGAATAGAAT, the PBM binding z-score is reported as 9.9. With CAAACTAGGTCACGAAAGGTCAAAATCGAATGAC the PBM binding z-score was 8.29. CGAACTAGGTCAAAGGACACTGAAAGGCGACGTA gave a PBM binding z-score of 8.98. GGAACGGGGGCATTCGAGTTGATAGCATGGCGAT was tested, and the PBM binding z-score was 4.08. For ACTAGGAGGACAAAGGTCAGAGCTACGCCAGTGA, the PBM binding z-score was 8.36. Sequence TATACTGGGTCAAAGGCCAGAGTACGAATGTCGA has a PBM binding z-score of 8.98. CAAACTAGGTCAAGGTCAAATTCGGTTTGTGCCA was tested, and the PBM binding z-score was 7.8. Sequence AGTCAAAGTTCACTAGGCAACGTAAGATTCAGCT has a PBM binding z-score of 6.21. CGTCCAAGGTCAATGTTAGGTCAGTGAAAGCATT showed a PBM binding z-score of 4.66. With CGTCCAAGGTCAGAGAGGTCAGTGTATGCCGAGT the PBM binding z-score was 3.98. ACTAGCAGGCCAAAGGTCACTCAAGATTAGTCCG was tested, and the PBM binding z-score was 8.65. Sequence GATACAGGGTGAGCTAGAGGCCAGAGTATGGAAA has a PBM binding z-score of -0.0418. CAAACTAGGTCAAAGGTCAACGTCGAGCCAACCA gave a PBM binding z-score of 11.3. In the case of CGGACTGGGGCAAAGGTTACCATACTCAGTACGA, the PBM binding z-score is reported as 9.26. Sequence GCATACGGGTCAAAGGTTATAGCATGAATAGAAT has a PBM binding z-score of 9.95. In the case of ACTAGCAGGTCAAGGGTCACTCAAGATTAGTCCG, the PBM binding z-score is reported as 9.23. CAAACTAGGTCACGAGGTCAAAGTCCGCTTCCCG showed a PBM binding z-score of 8.27. Work on TCATATAGGTTAAGGTGAAAGTCGAACGATATGA yielded a PBM binding z-score of 4.61. CTAACTAGGTCACGAAAGGTCAAAGTCGAATGAC gave a PBM binding z-score of 8.24. For CCTGCTAGGACAATGGTCAGCTAAAGCAGCTCGC, the PBM binding z-score was 1.2. Work on CAAACTAGGTCAAAGGTCAAGGTCGAGCCAACCA yielded a PBM binding z-score of 11.5. With GATACAGGGTCAAGGCCAGAATACGCGTATTGAT the PBM binding z-score was 5.74. Work on CGAACTAGGTCAGAGCAGGACAGTGAAGGATGAT yielded a PBM binding z-score of 5.01. Sequence CAAACTAGGTCAAAGGTCAAAGACGAGCCAACCA has a PBM binding z-score of 11.5. For ATCTCTAGGTGAAAGTTCAGTGAATCCCGAGGAT, the PBM binding z-score was 9.55. CAAACTAGGTCACAGAGGTCAAAGTTCGTGCGTA gave a PBM binding z-score of 8.37. CCTTACGGGTCTAGGTTATAGCACGGGTGGTACG gave a PBM binding z-score of -0.00243. Sequence TCTTGTAGATCAAAGGTCAAGAAAGCCGAAGCCT has a PBM binding z-score of 9.37. Work on ATATGTAGGTCAGGGTCATTCAGAAAGTAGGGAA yielded a PBM binding z-score of 7.66. For AGTCAAAGTTCATCTGGGTAACGTAAGATATGCT, the PBM binding z-score was 6.09. With TTACCAAGGTAAAAGGTCGTTGATGCACGCCTTG the PBM binding z-score was 6.8. ACTAGAAGGCCAAGGGTCACTCAAGATTAGTCCG was tested, and the PBM binding z-score was 7.08. GATACAGGGTCAGCTAGAGGTCAGAGTATGGAAA gave a PBM binding z-score of 5.22. With TCATATAGGTAATAAAGGTGAAAGTCGGCATCTA the PBM binding z-score was 4.44. For TCTTGTAGATCAAAGCTTAAGAAAGCCGAAGCCT, the PBM binding z-score was 1.5.
